The text below walks through data of PubChem BioAssay (NCATS).

Molecules are shown by their SMILES. “And” between values parts separate entries of the source, which are not always exact repeats. Identical values can stand only once. Results filed as inconclusive are left out. The source made the active and inactive calls. Calls follow the shape of the dose curve; as a rule, active = well fitted curve in the direction sought with a large enough effect; inconclusive = small, poorly fitted or top-dose-only effect, or another doubt; inactive = no such curve, though single readings can be large; an effect the other way counts as inactive or inconclusive.

A short description of assay [1]: qHTS of pediatric cancer cell lines to identify multiple opportunities for drug repurposing: Primary screen for SK-N-MC cells (AID 1347093). Also: series mostly up to about 46 µM. A digest of the protocol: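 Metabolically active cells were quantified by ATP-dependent luminescence (CellTiter-Glo, 15 min at room temperature) following 48 h treatment. Cells had been plated at 500-1,000 per well and settled for 5 h beforehand.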
On the technique in general: In qHTS, concentration-response curves come from the screen itself.

Assay [2] is described as follows: qHTS of pediatric cancer cell lines to identify multiple opportunities for drug repurposing: Primary screen for BT-12 cells (AID 1347101). Also: nearly all actives have a fitted effect of over 25% in size. Also: potency is read from the fitted curve at half-maximal effect. An outline of the steps:
(§1)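 Cells (500-1,000/well) rested 5 h, then received compounds for 48 h; metabolically active cells were measured by CellTiter-Glo luminescence. Final concentrations spanned up to 46 µM (MIPE, 11-point) or 0.59 nM-46 µM (NPC, 8-point) in primary screens, 11-point in follow-ups.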

The nature of assay [3]: qHTS of pediatric cancer cell lines to identify multiple opportunities for drug repurposing: Primary screen for Rh18 cells (AID 1347102). Also: nearly all actives have a fitted effect of over 65% in size. Also: potency is read from the fitted curve at half-maximal effect. A digest of the protocol: (§2)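 Viability after 48 h compound treatment at 37C, 500-1,000 cells/well, read as ATP luminescence with CellTiter-Glo. Primary screens used 11-point (MIPE, 0.78 nM-46 µM) or 8-point (NPC, 0.59 nM-46 µM) final concentrations; follow-up screens used 11-point dilutions.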

The nature of assay [4]: qHTS of pediatric cancer cell lines to identify multiple opportunities for drug repurposing: Primary screen for OHS-50 cells (AID 1347103). Also: nearly all actives have a fitted effect of over 40% in size. Also: potency is read from the fitted curve at half-maximal effect. A digest of the protocol: as §1
Assay [5] can be described thus: qHTS of pediatric cancer cell lines to identify multiple opportunities for drug repurposing: Primary screen for MG 63 (6-TG R) cells (AID 1347105). Also: nearly all actives have a fitted effect of over 50% in size. Also: potency is read from the fitted curve at half-maximal effect. An outline of the steps:
(§3)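 Cells plated at 500-1,000/well in growth medium, compounds added after 5 h. MIPE tested at 11 points (from 0.78 nM), NPC at 8 points (from 0.59 nM). CellTiter-Glo luminescence after 48 h; concentration-response curves from primary screen.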

Assay [6] in a line: qHTS of pediatric cancer cell lines to identify multiple opportunities for drug repurposing: Primary screen for control Hh wild type fibroblast cells (AID 1347106).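 Also: series mostly up to about 46 µM; a drop in luminescence marks cytotoxicity and a rise apparent proliferation; nearly all actives have a fitted effect of over 55% in size.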 An outline of the steps: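 Cells (500-1,000/well) in growth media were settled 5 h at 37 degrees C, then given compounds for 48 h. Viability was read as CellTiter-Glo luminescence. Primary runs used MIPE at 11 points (0.78 nM-46 µM) and NPC at 8 points (0.59 nM-46 µM); follow-ups used 11 points.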

Assay [7] is described as follows: qHTS of pediatric cancer cell lines to identify multiple opportunities for drug repurposing: Primary screen for Rh30 cells (AID 1347107). Also: series mostly up to about 46 µM; nearly all actives have a fitted effect of over 75% in size. An outline of the steps: as §2
Assay [8] in a line: qHTS of pediatric cancer cell lines to identify multiple opportunities for drug repurposing: Primary screen for Rh41 cells (AID 1347108).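 Also: series mostly up to about 46 µM; luminescence drop marks cytotoxic hits; nearly all actives have a fitted effect of over 70% in size.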 An outline of the steps: as §3
A short description of assay [9]: qHTS of pediatric cancer cell lines to identify multiple opportunities for drug repurposing: Primary screen for BT-37 cells (AID 1347094). Also: series mostly up to about 57 µM. An outline of the steps: as §3
Assay [10] is described as follows: qHTS of pediatric cancer cell lines to identify multiple opportunities for drug repurposing: Primary screen for NB-EBc1 cells (AID 1347095). Also: potency is read from the fitted curve at half-maximal effect. A digest of the protocol: as §3
Assay [11] can be described thus: qHTS of pediatric cancer cell lines to identify multiple opportunities for drug repurposing: Primary screen for U-2 OS cells (AID 1347096). Also: nearly all actives have a fitted effect of over 50% in size. An outline of the steps:
as §2

Assay [12] is described as follows: qHTS of pediatric cancer cell lines to identify multiple opportunities for drug repurposing: Primary screen for SK-N-SH cells (AID 1347098). Also: nearly all actives have a fitted effect of over 65% in size. Also: potency is read from the fitted curve at half-maximal effect. An outline of the steps:
as §1

A short description of assay [13]: qHTS of pediatric cancer cell lines to identify multiple opportunities for drug repurposing: Primary screen for LAN-5 cells (AID 1347100). Also: potency is read from the fitted curve at half-maximal effect. An outline of the steps: as §2
The nature of assay [14]: qHTS of pediatric cancer cell lines to identify multiple opportunities for drug repurposing: Primary screen for SJ-GBM2 cells (AID 1347091). An outline of the steps: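 Viability measured as metabolically active cells via CellTiter-Glo luminescence following 48 hours of compound exposure, 11-point dilutions in confirmatory testing. 500-1,000 cells/well plated 5 hours before dosing; controls were DMSO and 2.3 µM bortezomib.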

Assay [15] in a line: qHTS of pediatric cancer cell lines to identify multiple opportunities for drug repurposing: Primary screen for Saos-2 cells (AID 1347097). Also: nearly all actives have a fitted effect of over 40% in size. Also: potency is read from the fitted curve at half-maximal effect. A digest of the protocol:
as §3

Assay [16] can be described thus: qHTS of pediatric cancer cell lines to identify multiple opportunities for drug repurposing: Confirmatory screen for NB1643 cells (AID 1347109). Also: nearly all actives have a fitted effect of over 45% in size. A digest of the protocol: as §2
A short description of assay [17]: qHTS of pediatric cancer cell lines to identify multiple opportunities for drug repurposing: Confirmatory screen for A673 cells (AID 1347110).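 Also: cells exposed to compound for 48 h before the viability read; nearly all actives have a fitted effect of over 65% in size.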 Also: potency is read from the fitted curve at half-maximal effect. A digest of the protocol:
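Concentration-response curves came straight from titrations: 11 points (0.78 nM to 46 µM) for MIPE and several concentrations (0.59 nM to 46 µM) for NPC in primary, 11 points in follow-up. Readout: ATP luminescence at 48 h.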

Assay [18] can be described thus: qHTS of pediatric cancer cell lines to identify multiple opportunities for drug repurposing: Primary screen for RD cells (AID 1347104). Also: nearly all actives have a fitted effect of over 55% in size. An outline of the steps:
as §3

Assay [19] can be described thus: qHTS of pediatric cancer cell lines to identify multiple opportunities for drug repurposing: Primary screen for NB1643 cells (AID 1347099). Also: nearly all actives have a fitted effect of over 50% in size. Also: potency is read from the fitted curve at half-maximal effect. An outline of the steps: as §3
Assay [20] can be described thus: qHTS of pediatric cancer cell lines to identify multiple opportunities for drug repurposing: Primary screen for A673 cells (AID 1347092). Also: nearly all actives have a fitted effect of over 45% in size. Also: potency is read from the fitted curve at half-maximal effect. An outline of the steps: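 48 h compound exposure, A673, 500-1,000 cells/well, 37 degrees C/5% CO2. MIPE: 11-point, 0.78 nM-46 µM; NPC: 8-point, 0.59 nM-46 µM (final). Readout CellTiter-Glo luminescence after 15 min RT.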

Consider `CC(C)(Oc1ccc(C2CC2(Cl)Cl)cc1)C(=O)O` (configuration not stated), for which the Potency result in assay [1], in [2], in assay [3], in [4], in assay [5] and in [6] was “inactive” throughout. For the same molecule, in [8], the Potency entry is “inactive”. Also, the outcome in [7] was inactive.
Take `CN(C)CCC=C1c2ccccc2C=Cc2ccccc21`: the Potency entry in assay [9], in [10], in assay [11], in assay [13], in [3] and in assay [5] was “inactive” each time. For the same molecule, the Potency entry in assay [6] and in [8] was “inactive” each time. Also, the figures for the Potency in assay [12] and in [4] were 27.3 µM (active) and 27.6 µM (active), respectively. Further, the outcome in assay [7] was inactive.
With `CC(CCc1ccc(O)cc1)NCCc1ccc(O)c(O)c1` (configuration not stated), the Potency result in assay [14], in assay [9], in assay [11], in assay [4], in [5] and in assay [8] was “inactive” throughout. The Potency result in assay [16] was “inactive”. Moreover, the Potency was 18.7 µM (active) and 21.1 µM (active) in [15]; 20.9 µM (active) in [3]. The call in assay [7] was inactive.
On to `NC(=O)NO`, for which the Potency entry in assay [11], in assay [12], in assay [13], in [3], in assay [6] and in assay [16] was “inactive” each time. Moreover, the outcome in assay [7] was inactive. Also, the Potency in assay [17] was 0.414 µM (active).
Regarding `CC(C(=O)O)c1cccc(C(=O)c2ccccc2)c1` (configuration not stated), the Potency entry in assay [14], in assay [9], in [10], in assay [12], in [13] and in assay [2] was “inactive” each time. The Potency entry in assay [3], in assay [4], in assay [5] and in [8] was “inactive” throughout.
Turning to `NC12CC3CC(CC(C3)C1)C2`, the Potency entry in assay [14], in [9], in [10], in assay [11], in assay [13] and in assay [2] was “inactive” each time. Also, the Potency result in assay [3], in assay [4], in assay [18], in assay [5], in assay [6] and in assay [8] was “inactive” each time. Also, the Potency entry in assay [16] and in assay [17] was “inactive” throughout.
In the case of `O=c1[nH]cc(F)c(=O)[nH]1`, the Potency result in assay [14], in assay [11], in assay [3], in assay [4], in assay [5] and in assay [6] was “inactive” each time. In addition, the Potency entry in assay [8] is “inactive”. Also, the Potency was 9.44 µM (active) and 2.64 µM (active) in [10]; 5.26 µM (active) in assay [19]; 7.43 µM (active) in assay [13].
On to `C[C@@H]1CC(=O)NN=C1c1ccc(NN=C(C#N)C#N)cc1`, for which the Potency in [20] was 23.5 µM (active); in assay [15] it was 18.7 µM (active); in [2], 21.9 µM (active) and 27.6 µM (active) and 24.3 µM (active); in assay [4], 21.7 µM (active); in assay [5], 10.6 µM (active). Moreover, the Potency entry in [9], in assay [11], in assay [3] and in assay [6] was “inactive” each time. Besides, in [7], the call was inactive.
For the molecule `O=C(CCCN1CCC(O)(c2ccc(Cl)cc2)CC1)c1ccc(F)cc1`, the Potency result in assay [20], in assay [9], in assay [10], in assay [11], in [15] and in [3] was “inactive” in each case. For the same molecule, the Potency entry in assay [4], in assay [5] and in assay [8] was “inactive” in each case. In assay [7], the result was inactive.
Consider `CCOC(=O)Nc1ccc(NCc2ccc(F)cc2)nc1N`, for which the Potency entry in assay [14], in [9], in assay [10], in [11], in assay [15] and in assay [12] was “inactive” throughout. The Potency entry in assay [19], in assay [13], in assay [2], in assay [3], in assay [4] and in assay [18] was “inactive” in each case. For the same molecule, the Potency entry in [5] and in assay [8] was “inactive” throughout. In addition, in [7], the outcome was inactive.
As for `C[C@](N)(Cc1ccc(O)c(O)c1)C(=O)O`, the Potency entry in assay [14], in assay [9], in assay [10], in [11], in assay [15] and in assay [13] was “inactive” each time. The Potency result in assay [2], in assay [3], in [4], in [18], in assay [5] and in [6] was “inactive” throughout. Further, the Potency entry in assay [8] was “inactive”. The outcome in [7] was inactive.
Turning to `O=c1c(-c2ccc(O)cc2)coc2cc(O)cc(O)c12`, the Potency entry in assay [14], in assay [2], in assay [3], in [18], in assay [5] and in [8] was “inactive” in each case. Besides, the Potency in [10] was 23.7 µM (active).
